Test [1] in a line: antimalarial activity against Dd2 strain (AID 2302;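 active = growth inhibition above 50% at the single 2 µM test dose, taken to imply half-maximal potency below 2 µM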;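 also: 0% = DMSO untreated growth and 100% = chloroquine plus artemisinin killed control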). Conditions: P. falciparum Dd2 in RBCs, LDH growth readout, 72 h; at 2 µM; stronger effect = higher value.
Test [2] in a line: HepG2 cytotoxicity, primary screen, cytotoxicity control for P. falciparum antimalarial project, cell-based, ATP luminescence (AID 2303;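 active = inhibition above 50%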;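 also: 0% = DMSO wells and 100% = digitonin-killed cells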). The settings on record: HepG2 viability, 24-48 h, at 10 µM, stronger effect = higher value.
In test [3] the target is L-lactate dehydrogenase (Plasmodium falciparum (isolate CDC / Honduras)) (UniProt Q27743). The test can be described thus: PfLDH activity inhibition – cell lysate, 3D7 strain, counter-screen for P. falciparum growth inhibition project (AID 2304).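 Also: 0% = vehicle and 100% = reference inhibitor.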 Conditions: P. falciparum 3D7 crude extract, LDH APAD/NBT absorbance; at 2 µM; stronger effect = higher value. (A counterscreen serves to expose hits that act by an unwanted route or on another target.)
Sequence of L-lactate dehydrogenase (Plasmodium falciparum (isolate CDC / Honduras)) (Q27743 whole entry, looked up): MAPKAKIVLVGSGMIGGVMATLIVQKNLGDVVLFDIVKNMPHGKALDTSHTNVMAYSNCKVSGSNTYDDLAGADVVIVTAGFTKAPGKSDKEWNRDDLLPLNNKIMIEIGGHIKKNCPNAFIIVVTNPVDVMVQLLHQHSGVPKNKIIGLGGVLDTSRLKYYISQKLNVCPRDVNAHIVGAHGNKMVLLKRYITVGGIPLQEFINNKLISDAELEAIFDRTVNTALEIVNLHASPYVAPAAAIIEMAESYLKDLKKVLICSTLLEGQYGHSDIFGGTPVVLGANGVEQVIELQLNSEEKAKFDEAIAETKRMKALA

Test [4] in a line: inhibition of 3D7 malaria parasite growth – strain 3D7 (AID 2306).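 Also: 0% = DMSO wells and 100% = chloroquine plus artemisinin control wells.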 Conditions: P. falciparum 3D7 erythrocytic growth, LDH absorbance, 72 h; at 2 µM; stronger effect = higher value.
Test [5] has as its target Calcium-dependent protein kinase 1 (Plasmodium falciparum (isolate 3D7)) (UniProt P62344). The test can be described thus: PfCDPK1 kinase inhibitors, biochemical, TCAMS library (AID 1159585; cut-off not given, nearly all actives have IC50 up to about 0.98 µM;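 also: inhibitors leave more ATP so luminescence rises with inhibition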). The settings on record: recombinant PfCDPK1, Kinase-Glo ATP depletion luminescence. A general note: Kinase-Glo measures the ATP left after a reaction by luminescence.
Test [6] has as its target Plasmodium falciparum protein kinase 6 (PK6, PF3D7_1337100) (UniProt Q8IDW1). The test can be described thus: PfPK6 kinase inhibitors, biochemical, TCAMS library (AID 1159586). Conditions: recombinant PfPK6, Kinase-Glo ATP depletion luminescence.
The target in test [7] is Protein kinase 7 (PK7), Plasmodium falciparum 3D7 (PF3D7_0213400) (UniProt Q7YTF7). Nature of the test: inhibition of Plasmodium PK7 catalytic activity – biochemical, TCAMS antimalarial set, Kinase-Glo luminescence (AID 1159587). The settings on record: recombinant PfPK7, Kinase-Glo ATP depletion luminescence.
Sequence of Protein kinase 7 (PK7), Plasmodium falciparum 3D7 (PF3D7_0213400) (Q7YTF7 1-343): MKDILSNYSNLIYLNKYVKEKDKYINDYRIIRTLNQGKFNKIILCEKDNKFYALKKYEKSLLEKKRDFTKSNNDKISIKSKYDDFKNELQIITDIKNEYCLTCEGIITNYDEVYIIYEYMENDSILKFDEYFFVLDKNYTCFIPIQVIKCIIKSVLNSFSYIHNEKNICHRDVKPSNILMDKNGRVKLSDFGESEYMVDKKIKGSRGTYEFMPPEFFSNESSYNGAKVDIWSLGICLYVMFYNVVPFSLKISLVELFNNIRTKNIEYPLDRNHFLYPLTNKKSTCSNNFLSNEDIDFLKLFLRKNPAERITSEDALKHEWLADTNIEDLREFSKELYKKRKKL
Test [8] addresses Calcium-dependent protein kinase 4 (Plasmodium falciparum (isolate 3D7)) (UniProt Q8IBS5). The test can be described thus: PfCDPK4 kinase inhibitors, biochemical, TCAMS library (AID 1159588; cut-off not given, nearly all actives have IC50 up to about 0.91 µM). Conditions: recombinant PfCDPK4, Kinase-Glo ATP depletion luminescence.

Unmarked numbers belong to inactive results. For part of these data: Results with a measured potency or affinity are listed apart. The source made the active and inactive calls. Unless noted, no rule for the calls is given here.

Sequence of Plasmodium falciparum protein kinase 6 (PK6, PF3D7_1337100) (Q8IDW1 1-305): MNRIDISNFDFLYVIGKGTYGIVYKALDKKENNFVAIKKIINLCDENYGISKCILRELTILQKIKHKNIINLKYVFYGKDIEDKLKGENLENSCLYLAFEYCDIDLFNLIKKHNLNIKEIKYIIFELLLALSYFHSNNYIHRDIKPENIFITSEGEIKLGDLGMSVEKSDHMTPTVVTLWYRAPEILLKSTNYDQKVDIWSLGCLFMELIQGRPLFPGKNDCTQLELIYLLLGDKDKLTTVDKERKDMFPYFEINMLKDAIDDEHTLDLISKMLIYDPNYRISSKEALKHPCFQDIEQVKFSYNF
Sequence of Calcium-dependent protein kinase 1 (Plasmodium falciparum (isolate 3D7)) (P62344 whole entry, looked up): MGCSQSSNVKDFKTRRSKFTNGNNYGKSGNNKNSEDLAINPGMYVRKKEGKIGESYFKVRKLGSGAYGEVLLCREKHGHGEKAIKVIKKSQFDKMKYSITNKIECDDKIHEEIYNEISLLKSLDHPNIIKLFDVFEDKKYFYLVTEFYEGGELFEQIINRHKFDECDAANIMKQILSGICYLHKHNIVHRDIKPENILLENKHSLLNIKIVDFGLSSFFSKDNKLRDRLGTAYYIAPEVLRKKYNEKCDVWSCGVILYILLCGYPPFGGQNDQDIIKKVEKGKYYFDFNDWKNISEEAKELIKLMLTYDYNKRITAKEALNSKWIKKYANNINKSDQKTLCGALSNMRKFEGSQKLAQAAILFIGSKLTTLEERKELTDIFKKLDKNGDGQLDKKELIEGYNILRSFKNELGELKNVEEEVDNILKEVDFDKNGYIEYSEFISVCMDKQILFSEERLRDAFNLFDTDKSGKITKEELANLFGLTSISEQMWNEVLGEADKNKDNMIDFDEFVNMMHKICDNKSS
Sequence of Calcium-dependent protein kinase 4 (Plasmodium falciparum (isolate 3D7)) (Q8IBS5 whole entry, looked up): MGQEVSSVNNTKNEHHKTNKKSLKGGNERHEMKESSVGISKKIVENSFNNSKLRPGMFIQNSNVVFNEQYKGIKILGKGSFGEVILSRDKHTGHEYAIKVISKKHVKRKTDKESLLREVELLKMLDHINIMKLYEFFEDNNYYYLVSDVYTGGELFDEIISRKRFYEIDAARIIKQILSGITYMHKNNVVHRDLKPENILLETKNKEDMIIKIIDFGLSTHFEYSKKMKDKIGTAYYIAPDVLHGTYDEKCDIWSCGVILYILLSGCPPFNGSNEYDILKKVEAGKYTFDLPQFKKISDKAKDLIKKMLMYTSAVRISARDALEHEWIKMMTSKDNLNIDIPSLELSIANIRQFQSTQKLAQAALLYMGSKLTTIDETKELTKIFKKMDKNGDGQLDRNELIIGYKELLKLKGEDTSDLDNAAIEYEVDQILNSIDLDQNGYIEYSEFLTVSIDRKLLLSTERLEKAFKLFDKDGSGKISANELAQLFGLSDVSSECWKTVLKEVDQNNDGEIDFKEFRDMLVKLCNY

As a reminder, the inhibition is the drop in the measured response relative to a control, in per cent. For `N#Cc1ccc(NC(=NCc2ccc(Cl)cc2Cl)Nc2cccc(Cl)c2Cl)c(O)c1`, the results for the growth inhibition in test [1] and in test [4] were 75% (active) and 97% (active), respectively. For the same molecule, the inhibition in test [2] is 3%; in test [3], -6%. Also, the result in test [5], in test [6], in test [7] and in test [8] was inactive.

Regarding `COc1cccc(CN2CCC(C(=O)Nc3ccc(-c4nc5ccccc5[nH]4)cc3)CC2)c1`, the growth inhibition in test [1] was 84% (active); in test [4], 101% (active). Moreover, the inhibition is 9% in test [2] and -3% in test [3]. Also, the outcome in test [5], in test [6], in test [7] and in test [8] was inactive.

With `Oc1cccc(CNCCCN(Cc2ccccc2)c2ccccc2)c1`, the results for the growth inhibition in test [1] and in test [4] were 97% (active) and 99% (active), respectively. The inhibition in test [2] was 7%; in test [3], -6%. Further, the outcome in test [5], in test [6], in test [7] and in test [8] was inactive.

Regarding `Oc1ccc2c(c1CNC1CCCCC1)CCCC2`, the growth inhibition was 94% (active) in test [1] and 98% (active) in test [4]. Moreover, the inhibition is 0% in test [2] and -3% in test [3]. In addition, the outcome in test [5], in test [6], in test [7] and in test [8] was inactive.

Regarding `Cc1cc(N(C)C)nc(Nc2ccc(NC(=O)COc3ccccc3)cc2)n1`, the growth inhibition was 67% (active) in test [1] and 101% (active) in test [4]. Besides, the inhibition in test [2] was 15%; in test [3] it was 3%. In addition, the result in test [5], in test [6], in test [7] and in test [8] was inactive.

Take `Fc1cccc(COc2ccc(-n3ccc4c(NCCCn5ccnc5)ncnc43)cc2Cl)n1`: the growth inhibition in test [1] is 29%; in test [4] it was 87% (active). The inhibition is 14% in test [2] and -2% in test [3]. Also, the result in test [5], in test [6], in test [7] and in test [8] was inactive.

As to `O=C(Nc1cccc(-c2cc(-c3c(Cl)cccc3Cl)no2)c1)c1cncc(-c2cccs2)c1`, the values for the growth inhibition in test [1] and in test [4] were 39% and 91% (active), respectively. Further, the inhibition in test [2] was -1%; in test [3] it was -2%. Also, the outcome in test [5], in test [6], in test [7] and in test [8] was inactive.

As for `COc1cccc(C(=O)[C@H]2C[C@@H]2CN(C)CCC(O)c2ccc(Cl)c(Cl)c2)c1` (stereo partly drawn), the results for the growth inhibition in test [1] and in test [4] were 95% (active) and 99% (active), respectively. Moreover, the inhibition in test [2] is 17%; in test [3], -2%. The outcome in test [5], in test [6], in test [7] and in test [8] was inactive.

For the molecule `COc1cccc2cc(C(=O)N[C@@H](CC(C)C)C(=O)N[C@H](/C=N/N(C)C(=O)OC(C)(C)C)CC(=O)OC(C)(C)C)oc12`, the growth inhibition in test [1] is 67% (active); in test [4], 87% (active). In addition, the inhibition in test [2] was 5%; in test [3], -8%. The outcome in test [5], in test [6], in test [7] and in test [8] was inactive.

Consider `Cc1ccc(CON2C(N)=NC(N)=NC23CCCCC3)c2ccccc12`, for which the growth inhibition in test [1] is 56% (active); in test [4], 98% (active). Moreover, the inhibition is 57% (active) in test [2] and -8% in test [3]. Further, the result in test [5], in test [6], in test [7] and in test [8] was inactive.

On to `COc1ccc2ncc(F)c(CCN3C[C@H](CNCc4ccccc4)[C@H](O)C3)c2n1`, for which the growth inhibition in test [1] is 22%; in test [4], 89% (active). The inhibition is 19% in test [2] and 8% in test [3]. The outcome in test [5], in test [6], in test [7] and in test [8] was inactive.

Take `CCCCC1(NC(=O)[C@@H](Nc2ccc(C#N)c3ccccc23)C2CCCCC2)CCCCC1`: the figures for the growth inhibition in test [1] and in test [4] were 84% (active) and 91% (active), respectively. Besides, the inhibition in test [2] was 8%; in test [3] it was 0%. Moreover, the outcome in test [5], in test [6], in test [7] and in test [8] was inactive.

On to `CN(C)CCNCc1cccc(-c2ccc3c(Nc4ccc(F)cc4Cl)ccnc3c2)c1`, for which the growth inhibition is 98% (active) in test [1] and 102% (active) in test [4]. Besides, the values for the inhibition in test [2] and in test [3] were 17% and 1%, respectively. For the same molecule, the outcome in test [5], in test [6], in test [7] and in test [8] was inactive.

In the case of `N#Cc1cccc(C(=O)Nc2cccc(-c3ccc(CN4CCCC4)cc3)c2)c1`, the growth inhibition is 42% in test [1] and 98% (active) in test [4]. In addition, the figures for the inhibition in test [2] and in test [3] were 11% and 1%, respectively. Also, the outcome in test [5], in test [6], in test [7] and in test [8] was inactive.

For `O=C(NCc1ccc(C(=O)N2CCC(N3CCCCC3)CC2)cc1)c1cc(-c2cccc(C(F)(F)F)c2)ccc1O`, the growth inhibition is 58% (active) in test [1] and 100% (active) in test [4]. Moreover, the inhibition in test [2] is -3%; in test [3] it was 1%. The outcome in test [5], in test [6], in test [7] and in test [8] was inactive.

`Cc1cc(N[C@@H](Cc2ccccc2)C(=O)NCCCOC(C)C)nc(NCCc2ccc(F)cc2)n1`: the growth inhibition in test [1] was 36%; in test [4], 101% (active). Besides, the inhibition is 15% in test [2] and 0% in test [3]. Besides, the result in test [5], in test [6], in test [7] and in test [8] was inactive.

Regarding `COc1ccccc1CCNc1nc(C)cc(N[C@@H](Cc2ccccc2)C(=O)NCc2cccs2)n1`, the growth inhibition is 73% (active) in test [1] and 100% (active) in test [4]. Moreover, the figures for the inhibition in test [2] and in test [3] were 18% and 1%, respectively. Moreover, the outcome in test [5], in test [6], in test [7] and in test [8] was inactive.

In the case of `O=C(Nc1ccsc1)Nc1cccc(-c2cccc(-c3nc4ccccc4[nH]3)c2)c1`, the results for the growth inhibition in test [1] and in test [4] were 55% (active) and 101% (active), respectively. The inhibition in test [2] was 61% (active); in test [3], -7%. The result in test [5], in test [6], in test [7] and in test [8] was inactive.

`CCCC(N)C(=O)NC1CCN(c2c(F)c(N)c3c(=O)c(C(=O)O)cn4c3c2Oc2ccccc2-4)C1` (stereo not drawn): the growth inhibition in test [1] and in test [4] was 98% (active) in each case. Further, the inhibition in test [2] is 66% (active); in test [3] it was -5%. In addition, the outcome in test [5], in test [6], in test [7] and in test [8] was inactive.

`COc1ccc(-c2ccc(CN(C)C3CCC(NC(=O)c4cc5ccccc5[nH]4)CC3)cc2)cn1` (stereo not drawn): the growth inhibition was 2% in test [1] and 88% (active) in test [4]. For the same molecule, the inhibition is 31% in test [2] and -1% in test [3]. Also, the result in test [5], in test [6], in test [7] and in test [8] was inactive.

As for `CCN1CCC(N2CCC(C(=O)Nc3cccc(-c4cccc(Cl)c4)c3)CC2)CC1`, the values for the growth inhibition in test [1] and in test [4] were 82% (active) and 91% (active), respectively. The inhibition in test [2] is 54% (active); in test [3], -1%. For the same molecule, the outcome in test [5], in test [6], in test [7] and in test [8] was inactive.

The values above are taken from PubChem BioAssay.
